AI-2 QS modul = modulates the Vibrio harveyi AI-2 quorum sensing system | AID 2094 | hit rate 0.4% among 300,000 | Vibrio harveyi JMH597 AI-2 luminescence/OD600 ratio, 9 h; active compounds read low; strain lacks LuxN and CqsS sensors; 0 = neutral-control median | activity change, % at 7.5 µM; in the data active = activity change below about -75%, passing the limit was not always enough; inconclusive = no clear call, values can overlap the other calls;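 also: luminescence divided by OD600 gain over 9 h not by final OD600 alone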
ARNT-TACC3 inh = disrupts binding between human ARNT and TACC3; AlphaScreen His-ARNT PAS-B/GST-TACC3 binding, luminescence; TACC3 fragment carries E629A point mutation; inhibition, % at 9.99 µM; hit rate 0.66% among 390,000; Q9Y6A5;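 active = mean inhibition of replicates at least 50% and at least half of replicates each reaching 50%; inconclusive = half or more replicates reach 50% but mean below 50%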
Bfl-1 A1 inh = inhibitors of the anti-apoptotic protein A1, read as caspase activation | hit rate 0.066% among 330,000 | caspase activation, % (test concentration not listed) | MEF A1-2A-BIM cells, Caspase-Glo 3/7 luminescence, 3 h; percent of clofoctol response, vehicle zero;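 active = over half of replicate activation scores above 10%, or exactly half above 10 with the replicate mean above 10; inconclusive = replicate mean below 10 yet half the replicates above 10; inactive = over half of replicates below 10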
Mot1-301 SUMO = SUMOylation pathway inhibition by Mot1-301 growth rescue; S. cerevisiae Mot1-301 growth rescue, ATP luminescence, 38.5C; percent above DMSO median, 100 means doubled; growth rescue, % at 18.8 µM; hit rate 1% among 320,000;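 active = every valid replicate shows activation above 250% relative to neutral control wells; inactive = the rest, any valid replicate at or below 250%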
aDG glyco up = increases alpha dystroglycan glycosylation | Pro5-aDG cells, alpha-DG glycosylation AlphaScreen (IIH6); 0% Pro5, 100% B10-LARGE cell signal | activation, % at 10 µM | hit rate 0.22% among 360,000 | AID 624168;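 active = activation of at least 8% versus controls, or a plate z-score of at least 8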;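 also: Pro5 are CHO cells carrying HIG-tagged alpha-DG that lacks glycosylation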
ARNT Alpha ctr-1 = AlphaScreen artifact in ARNT/TACC3 counter-screen; shares compounds with ARNT-TACC3 inh; His-ARNT PASB-GST AlphaScreen artifact counter-screen, luminescence; AC50, µM (doses to about 68 µM); hit rate 50% among 1,200; AID 651705;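 active = every separate test run was called active for a drop in luminescence, with AC50 within twice the top valid dose, actives reach about 71 µM in these data; inconclusive = the separate test runs disagree in their calls; inactive = all runs inactive, including signal change in the wrong direction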
ARNT Alpha ctr-2 = AlphaScreen artifact flagged for ARNT-TACC3 inhibitors | AC50, µM | hit rate 70% among 45 | Dual-tagged His-ARNT PASB-GST AlphaScreen artifact counter-screen | shares compounds with ARNT-TACC3 inh;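 active = luminescence drop, with half-maximal potency fitted within twice the sample's top valid dose, cut at about 70 µM in these data; inactive = the rest, including signal moving the wrong way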
Hits are given with their value; . = inactive; ? = inconclusive; / = not tested or not shown; + = active, no number. Hits are enriched below; roughly 1.8% of the tested compounds scored in any of these assays.

SMILES | AI-2 QS modul | ARNT-TACC3 inh | Bfl-1 A1 inh | Mot1-301 SUMO | aDG glyco up | ARNT Alpha ctr-1 | others
C/C(=N\NC(=O)COc1ccccc1F)c1cc2ccccc2o1 | . | . | . | . | . | /
O=C(N[C@@H]1CC[C@H](CCn2cc(-c3ccccn3)nn2)O[C@H]1CO)c1ccc(F)cc1 | / | 43 | / | / | / | 43µM
COc1ccc(OC)c(NC(=O)CSc2nnc(CNC(=O)c3ccccc3F)o2)c1 | . | . | . | . | . | /
CC(=O)NC(Cc1ccccc1C)C(=O)NC1CCN(C(=O)NCc2ccccc2)CC1 (stereo not given) | . | . | / | / | . | /
COc1cc2c(cc1OC)-c1cc(Nc3cccc(C)c3)nc(=O)n1CC2 | . | 53 | . | . | . | .
CC(C)NC(=O)Nc1ccc2c(c1)CC(=O)N([C@H](C)CO)C[C@@H](C)[C@@H](CN(C)Cc1ccc(Oc3ccccc3)cc1)O2 | / | + | / | / | / | 70.9µM
O=C(Nc1ccccc1C(=O)N1CCCCCC1)c1ccc(Cl)cc1 | . | . | . | . | . | /
CCCCCCNc1cc2n(c(=O)n1)CCc1cc(OC)c(OC)cc1-2 | / | 58 | . | . | . | .
Cc1oc(C(=O)O)cc1COc1cccc2cccnc12 | . | 58.8 | . | . | . | .
O=C(CSc1ccc(-c2ccccn2)nn1)NCc1ccc(Cl)cc1 | . | 52.8 | . | . | . | 69µM
O=C1O[C@@H](c2ccccc2)[C@@H](c2ccccc2)N2[C@@H](c3ccc(OCCO)cc3)[C@]3(C(=O)Nc4ccc(C#CC5(O)CCCCCC5)cc43)[C@@H](C(=O)N3CCCCCCC3)[C@H]12 | / | . | / | / | / | /
Nn1c(SC/C=C/c2ccccc2)nnc1-c1ccccn1 | . | 53.6 | . | . | . | 59.9µM
NCC[C@H]1CC[C@H](NC(=O)NC2CCCCC2)[C@@H](CO)O1 | / | . | / | / | / | /
Cc1cc(C)cc(Nc2nc3c(S(=O)(=O)c4ccccc4)nnn3c3ccccc23)c1 | / | . | . | . | . | /
C[C@]12CC[C@H](O)CC1=CCC1C2CC[C@@]2(C)C1CC[C@@H]2NC(=O)[C@@H](N)Cc1cnc[nH]1 (stereo not given in full) | / | 62.3 | / | / | . | .
O=C(N[C@@H]1CC[C@@H](CCn2cc(-c3ccccn3)nn2)O[C@H]1CO)c1ccc(F)cc1 | / | 75 | / | / | / | 47µM
O=C(c1ccco1)N1CCN(c2ccccc2F)CC1 | . | . | . | . | . | /
c1ccc(CSc2ccc(-c3cccnc3)nn2)nc1 | . | . | . | . | . | /
CCn1c(CN2CCN(C(c3ccccc3)c3ccccc3)CC2)nc2c1c(=O)n(C)c(=O)n2C | . | . | . | . | . | /
c1ccc(-c2nnc(-c3ccccn3)nc2NCC2CCOCC2)cc1 | / | / | / | / | / | 1.13µM
COc1ccc(NC(=O)Nc2ccc3c(c2)CC(=O)N([C@H](C)CO)C[C@H](C)[C@@H](CN(C)Cc2ccc(Oc4ccccc4)cc2)O3)cc1 | / | 54.6 | / | / | / | 18.7µM
COc1ccc(NC(=O)N[C@@H]2CC[C@H](CCn3cc(-c4ccccn4)nn3)O[C@H]2CO)cc1 | / | 59.4 | / | / | / | 50.1µM
C[C@@H]1CN([C@H](C)CO)C(=O)Cc2cc(N(C)C)ccc2O[C@H]1CN(C)Cc1ccc(Oc2ccccc2)cc1 | / | 52.4 | / | / | / | 15.4µM
CC(C)C(=O)NC(c1cccc([N+](=O)[O-])c1)c1ccc2cccnc2c1O (stereo not given) | . | 63.0 | . | . | . | 16.8µM
CC(C)CC(=O)NC(c1cccs1)c1ccc2cccnc2c1O (stereo not given) | . | / | . | . | . | / | ARNT Alpha ctr-2=6.98
C[C@@H]1CCCCO[C@H](CN(C)C(=O)c2ccncc2)[C@H](C)CN([C@@H](C)CO)C(=O)c2cc(N(C)C)ccc2O1 | / | . | / | / | / | /
C/C(=N\NC(=O)C(c1ccccc1)c1ccccc1)c1ccc(O)cc1 | . | 59.6 | . | . | . | .
COC(=O)c1ccccc1-c1ccc(C(c2c(C)[nH][nH]c2=O)c2c(C)[nH][nH]c2=O)o1 | . | 60 | . | . | . | .

High-throughput results as filed in PubChem.
